Results filed as inconclusive are left out. Active and inactive are the calls of the source. How the source made its calls, unless noted: active means hit-call score of the fitted dose curve at least 0.9, where 1 is the maximum; inconclusive means response in the unintended direction; inactive means score below 0.9.
Tests used:
PGR (gene 5241) [1] = target: PGR (gene 5241) (UniProt P06401); test: TOX21_PR_BLA_Followup_Agonist_ratio: Tox21 HEK293 Progesterone Receptor (PR) Agonism Beta-lactamase Follow-Up Assay, Ratio (AID 2283933)
Procedure, shortened: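 Cells were seeded and held 6 hr before compound addition, exposed for 16 hr at 37C, then given FRET substrate for 2 hr at room temperature. Agonism was scored from the blue/green substrate cleavage ratio against DMSO controls.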

PGR (gene 5241) [2] = target: PGR (gene 5241) (UniProt P06401); test: TOX21_PR_BLA_Followup_Antagonist_ratio: Tox21 HEK293 Progesterone Receptor (PR) Antagonism Beta-lactamase Follow-Up Assay, Ratio (AID 2283934);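 further: PR-UAS-bla HEK293T cells stimulated with 1 nM R5020 agonist for 16 hr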
Procedure, shortened: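 Cells are plated, rested 6 hr, then dosed with test compound in DMSO and challenged with 1 nM promegestone. After 16 hr incubation, substrate loading for 2 h at room temperature precedes fluorescence reading; viability is measured in the same wells.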

[3] = TOX21_PR_BLA_Followup_Agonist_viability: Viability Assessment in the Tox21 HEK293 Progesterone Receptor (PR) Agonism Beta-lactamase Follow-Up Assay (AID 2283935);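 further: signal loss means lower viability so actives are cytotoxic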
Procedure, shortened: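 Cells were plated in medium with 2% charcoal-stripped FBS and rested 6 hr. Compounds in DMSO were then added for 16 hr at 37C, followed by the FRET substrate step and CellTiter-Glo luminescence after 30 min.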

[4] = TOX21_PR_BLA_Followup_Antagonist_viability: Viability Assessment in the Tox21 HEK293 Progesterone Receptor (PR) Antagonism Beta-lactamase Follow-Up Assay (AID 2283936);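 further: cells exposed to compound with R5020 agonist for 16 h; hits lower the luminescence signal meaning cytotoxicity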
Procedure, shortened: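 PR-UAS-bla HEK293T cells in medium with 2% charcoal-stripped FBS were treated with compounds plus R5020 for 16 hr at 37C. After the beta-lactamase read, CellTiter-Glo was added to the same wells and luminescence read after 30 min at room temperature.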

PGR (gene 5241) [5] = target: PGR (gene 5241) (UniProt P06401); test: TOX21_PR_LUC_Followup_Agonist: Tox21 HEK293 Progesterone Receptor (PR) Agonism Luciferase Follow-Up Assay (AID 2283937; active means hit-call score of the fitted dose curve at least 0.9, where 1 is the maximum; inactive means score below 0.9)
Procedure, shortened: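 Seed HEK293-PR-A-luc cells, wait 5 h, add compounds in DMSO, incubate 16 h at 37C, add ONE-Glo, read luminescence after 30 min. Activity is increase over DMSO controls; run with a viability counter-screen.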

PGR (gene 5241) [6] = target: PGR (gene 5241) (UniProt P06401); test: TOX21_PR_LUC_Followup_Antagonist: Tox21 HEK293 Progesterone Receptor (PR) Antagonism Luciferase Follow-Up Assay (AID 2283938);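 further: curve fitted upward as signal gain over DMSO baseline despite antagonist label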
Procedure, shortened: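 HEK293-PR-A-luc cells, 3,000/well, preincubated 5 h at 37C before compound addition in DMSO; 16 h compound exposure at 37C. ONE-Glo luciferase luminescence read after 30 min at room temperature, fitted relative to DMSO baseline.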

[7] = TOX21_PR_LUC_Followup_Antagonist_viability: Viability Assessment in the Tox21 HEK293 Progesterone Receptor (PR) Antagonism Luciferase Follow-Up Assay (AID 2283940)
Procedure, shortened: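 HEK293-PR-A-luc, 3,000 cells/well; 5 h at 37C/0% CO2; compound pin transfer; 16 h incubation; CellTiter-Glo ATP luminescence, signal loss = cytotoxicity.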

[8] = TOX21_PR_LUC_Followup_Agonist_viability: Viability Assessment in the Tox21 HEK293 Progesterone Receptor (PR) Agonism Luciferase Follow-Up Assay (AID 2283941);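 further: loss of signal means cytotoxicity so actives lower viability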
Procedure, shortened: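 Multiplexed viability endpoint of the PR agonist luciferase follow-up: HEK293-PR-A-luc cells treated 16 h at 37C, with viability scored as decrease in CellTiter-Glo ATP signal.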

[9] = target: Nucleoli Translocation, AR (gene 367) (UniProt P10275); test: UPITT_HCI_U2OS_AR_TIF2_Nucleoli_Antagonist: University of Pittsburgh U2OS Androgen Receptor-Transcriptional Intermediary Factor 2 (AR-TIF2) Antagonism High Content Imaging Assay for Nucleoli Translocation (AID 2283997)
Procedure, shortened: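 An antagonist-mode imaging screen: engineered U2OS (AR-RFP, TIF2-GFP) exposed to 20 uM compound, 0.2% DMSO. Activity reflects nucleolar red fluorescence change relative to DHT baseline.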

[10] = target: Nucleoli Translocation, AR (gene 367) (UniProt P10275); test: UPITT_HCI_U2OS_AR_TIF2_Nucleoli_Agonist: University of Pittsburgh U2OS Androgen Receptor-Transcriptional Intermediary Factor 2 (AR-TIF2) Agonism High Content Imaging Assay for Nucleoli Translocation (AID 2283998)
Procedure, shortened: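 U2OS cells expressing RFP-tagged human AR and GFP-tagged TIF2; red fluorescence in nucleoli quantified by high-content imaging. Primary screen at 20 uM final (0.2% DMSO); concentration-response 0.195–50 uM (0.5% DMSO), fitted upward versus DMSO.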

[11] = target: Ratio of Nucleoli Translocation and Cytoplasm, AR (gene 367) (UniProt P10275); test: UPITT_HCI_U2OS_AR_TIF2_Nucleoli_Cytoplasm_Ratio_Agonist: University of Pittsburgh U2OS Androgen Receptor-Transcriptional Intermediary Factor 2 (AR-TIF2) Agonism High Content Imaging Assay for Ratio of Nucleoli Translocation and Cytoplasm (AID 2284000);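 further: hits raise the red nucleolar to cytoplasm ratio above vehicle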
Procedure, shortened: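 Primary screen at 20 uM final (0.2% DMSO), then triplicate confirmation and dose-response from 0.195 to 50 uM final (0.5% DMSO). Cells: U2OS with AR-RFP and TIF2-GFP. Endpoint is the nucleoli/cytoplasm red-fluorescence ratio, gain-of-signal vs DMSO.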

[12] = CCTE_Harrill_HTTr_Viability_MCF7: CCTE's 6-hour Cell Viability Assessment for the High-Throughput Transcriptomics (HTTr) Platform, in MCF-7 cells cultured in DMEM + 10% fetal bovine serum, Harrill Lab (AID 2284010; active means hit-call score of the fitted dose curve at least 0.9, where 1 is the maximum; inactive means score below 0.9)
Procedure, shortened: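 Read-out is propidium iodide gain of signal by high-content imaging, reflecting membrane integrity loss. Measurements are taken 6 h after dosing, eight concentrations per chemical, with DMSO serving as baseline for bidirectional curve fitting.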

[13] = CCTE_Harrill_HTTr_Apoptosis_MCF7: CCTE's 6-hour Apoptosis Assessment for the High-Throughput Transcriptomics (HTTr) Platform, in MCF-7 cells cultured in DMEM + 10% fetal bovine serum, Harrill Lab (AID 2284011; active means hit-call score of the fitted dose curve at least 0.9, where 1 is the maximum; inactive means score below 0.9)
Procedure, shortened: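 MCF-7 cells in DMEM + 10% FBS exposed 6 h to chemicals over an eight-point dilution series. Caspase-3/7 activation imaged by high-content CellEvent Green staining; fitted bidirectionally versus DMSO.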

[14] = target: T1, Thyroid hormone receptor alpha (Rattus norvegicus) + Thyroid hormone receptor beta (Rattus norvegicus) (UniProt P18113+P63059); test: TOX21_TR_LUC_GH3_Agonist_Followup: Tox21 GH3 Thyroid Hormone Receptor Agonism Luciferase Follow-Up Assay (AID 2283939)
Procedure, shortened: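 Agonist-mode confirmatory run: 15 concentrations (5 nM to 92 uM final) on GH3 rat pituitary cells, 24 h at 37C/5% CO2, T3 as positive control. Luminescence read with ONE-Glo after 30 min.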

THRA (gene 7067) [15] = target: THRA (gene 7067) (UniProt P10827); test: TOX21_TRA_COA_Agonist_Followup_ratio: Tox21 Thyroid Hormone Receptor alpha Agonism through Coactivator Recruitment Follow-Up Assay, Ratio (AID 2283948; active means hit-call score of the fitted dose curve at least 0.9, where 1 is the maximum; inactive means score below 0.9)
Procedure, shortened: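 Cell-free TR-FRET: GST-tagged TRα LBD (2.5 nM) with 0.10% BSA and compound, then fluorescein-SRC-2 peptide (200 nM) and Tb-anti-GST antibody (2 nM). Readout 520:495 nm ratio (ex 340 nm), normalized to DMSO (0%) and T3 (100%).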

THRB (gene 7068) [16] = target: THRB (gene 7068) (UniProt P10828); test: TOX21_TRB_COA_Agonist_Followup_ratio: Tox21 Thyroid Hormone Receptor beta Agonism through Coactivator Recruitment Follow-Up Assay, Ratio (AID 2283963; active means hit-call score of the fitted dose curve at least 0.9, where 1 is the maximum; inactive means score below 0.9)
Procedure, shortened: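 GST-TRb LBD 5.0 nM + 0.10% BSA + cpd; add fluorescein-SRC-2 200 nM / Tb anti-GST Ab 2 nM; TR-FRET ex 340, em 520:495; norm DMSO 0%, T3 100%.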

[17] = target: Retinoic acid receptor RXR-alpha (Homo sapiens) (UniProt P19793); test: TOX21_TR_RXR_BLA_Agonist_Followup_ratio: Tox21 Thyroid Hormone Receptor beta Retinoid X Receptor alpha (RXRa) Agonism Beta-lactamase (BLA) Follow-Up Assay, Ratio (AID 2283968)
Procedure, shortened: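 Cells were first allowed to attach for 5 h, after which compounds in DMSO were pinned at 11 concentrations and incubated 16 h at 37C. LiveBLAzer CCF4-AM substrate was then added for 2 h at room temperature before reading 460 and 530 nm fluorescence.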

[18] = TOX21_TR_RXR_BLA_Agonist_Followup_viability: Viability Assessment in the Tox21 Thyroid Hormone Receptor beta Retinoid X Receptor alpha (RXRa) Agonism Beta-lactamase (BLA) Follow-Up Assay (AID 2283970)
Procedure, shortened: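 Viability counter-screen run alongside the RXRa bla follow-up: HEK293T reporter cells were treated for 16h at 37C in stripped-serum medium, then ATP was quantified by luciferase-coupled CellTiter-Glo. Decreased signal relative to DMSO marked cytotoxicity.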

THRB (gene 7068) [19] = target: THRB (gene 7068) (UniProt P10828); test: TOX21_TRB_BLA_Agonist_Followup_ratio: Tox21 Thyroid Hormone Receptor beta Agonism Beta-lactamase (BLA) Follow-Up Assay, Ratio (AID 2283954)
Procedure, shortened: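 Agonist mode: compounds (11-point, triplicate) incubated 18 h with HEK293T cells carrying GAL4-DBD/human TRβ-LBD and UAS-β-lactamase. Blue/green (460/530 nm) FRET ratio read after 2 h CCF4-AM loading; CellTiter-Glo viability run in the same plates.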

[20] = target: T1, Thyroid hormone receptor alpha (Rattus norvegicus) + Thyroid hormone receptor beta (Rattus norvegicus); test: TOX21_TR_LUC_GH3_Antagonist_Followup: Tox21 GH3 Thyroid Hormone Receptor Antagonism Luciferase Follow-Up Assay (AID 2283942)
Procedure, shortened: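 In a GH3 luciferase reporter line, test chemicals spanning 92 uM to 5nM final are co-incubated 24 h with 1.0 nM T3. Activity is expressed as relative luminescence units and analysed relative to DMSO.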

THRA (gene 7067) [21] = target: THRA (gene 7067) (UniProt P10827); test: TOX21_TRA_COA_Antagonist_Followup_ratio: Tox21 Thyroid Hormone Receptor alpha Antagonism through Coactivator Recruitment Follow-Up Assay, Ratio (AID 2283953)
Procedure, shortened: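 GST-TRα LBD 2.5 nM, BSA 0.10%, + cpd; then FITC-SRC-2 peptide 200 nM + Tb-anti-GST Ab 2 nM. TR-FRET ratio 520/495 nm. Norm: DMSO = 0%, T3 = 100%.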

THRB (gene 7068) [22] = target: THRB (gene 7068) (UniProt P10828); test: TOX21_TRB_BLA_Antagonist_Followup_ratio: Tox21 Thyroid Hormone Receptor beta Antagonism Beta-lactamase (BLA) Follow-Up Assay, Ratio (AID 2283958)
Procedure, shortened: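 Cells were plated and allowed to attach for 5 h, then dosed with compounds in DMSO at 11 concentrations for 18 h at 37C. Beta-lactamase reporter activity was measured via CCF4-AM FRET as the 460:530 nm ratio.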

THRB (gene 7068) [23] = target: THRB (gene 7068) (UniProt P10828); test: TOX21_TRB_COA_Antagonist_Followup_ratio: Tox21 Thyroid Hormone Receptor beta Antagonism through Coactivator Recruitment Follow-Up Assay, Ratio (AID 2283967)
Procedure, shortened: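 Coactivator (SRC-2) recruitment to purified GST-TRβ ligand-binding domain is monitored by terbium-to-fluorescein energy transfer, emission ratio 520:495 nm. DMSO wells define 0% and T3 wells 100% activity.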

[24] = TOX21_TR_RXR_BLA_Antagonist_Followup_viability: Viability Assessment in the Tox21 Thyroid Hormone Receptor beta Retinoid X Receptor alpha (RXRa) Antagonism Beta-lactamase (BLA) Follow-Up Assay (AID 2283979)
Procedure, shortened: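 RXRa-UAS-bla HEK293T cells seeded 2,500/well in phenol red-free DMEM with 2% charcoal-stripped FBS, attached 5 h, then exposed to compounds at 11 concentrations in triplicate for 16 h at 37C/5% CO2. Viability read by CellTiter-Glo ATP luminescence; bidirectional fit versus DMSO.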

Measured: AC50

Chain of PGR (gene 5241) (P06401 whole entry, looked up): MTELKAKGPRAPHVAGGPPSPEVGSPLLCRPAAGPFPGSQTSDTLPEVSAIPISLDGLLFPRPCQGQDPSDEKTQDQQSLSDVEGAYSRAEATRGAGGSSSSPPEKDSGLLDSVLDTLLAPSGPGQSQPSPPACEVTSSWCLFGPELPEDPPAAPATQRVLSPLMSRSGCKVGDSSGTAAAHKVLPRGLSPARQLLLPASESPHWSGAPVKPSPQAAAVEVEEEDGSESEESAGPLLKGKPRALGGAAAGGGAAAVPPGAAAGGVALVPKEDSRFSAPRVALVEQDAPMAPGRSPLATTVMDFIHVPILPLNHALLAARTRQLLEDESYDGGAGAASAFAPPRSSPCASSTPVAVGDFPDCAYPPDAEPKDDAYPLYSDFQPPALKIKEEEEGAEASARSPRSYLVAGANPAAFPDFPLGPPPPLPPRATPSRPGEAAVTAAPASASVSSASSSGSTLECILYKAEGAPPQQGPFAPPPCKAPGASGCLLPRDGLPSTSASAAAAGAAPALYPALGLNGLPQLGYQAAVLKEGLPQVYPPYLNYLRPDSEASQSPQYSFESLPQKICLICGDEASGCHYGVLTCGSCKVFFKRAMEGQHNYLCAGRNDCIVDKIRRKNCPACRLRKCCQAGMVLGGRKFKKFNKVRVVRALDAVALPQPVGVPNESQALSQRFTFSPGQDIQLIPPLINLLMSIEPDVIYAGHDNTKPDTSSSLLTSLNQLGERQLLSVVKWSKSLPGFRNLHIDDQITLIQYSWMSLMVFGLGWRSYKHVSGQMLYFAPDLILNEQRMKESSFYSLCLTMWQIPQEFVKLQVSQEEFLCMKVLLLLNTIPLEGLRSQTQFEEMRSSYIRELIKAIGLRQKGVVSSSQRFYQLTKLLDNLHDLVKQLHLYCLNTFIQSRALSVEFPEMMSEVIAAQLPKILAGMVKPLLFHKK
Chain of THRA (gene 7067) (P10827 whole entry, looked up, the tested form may be a part): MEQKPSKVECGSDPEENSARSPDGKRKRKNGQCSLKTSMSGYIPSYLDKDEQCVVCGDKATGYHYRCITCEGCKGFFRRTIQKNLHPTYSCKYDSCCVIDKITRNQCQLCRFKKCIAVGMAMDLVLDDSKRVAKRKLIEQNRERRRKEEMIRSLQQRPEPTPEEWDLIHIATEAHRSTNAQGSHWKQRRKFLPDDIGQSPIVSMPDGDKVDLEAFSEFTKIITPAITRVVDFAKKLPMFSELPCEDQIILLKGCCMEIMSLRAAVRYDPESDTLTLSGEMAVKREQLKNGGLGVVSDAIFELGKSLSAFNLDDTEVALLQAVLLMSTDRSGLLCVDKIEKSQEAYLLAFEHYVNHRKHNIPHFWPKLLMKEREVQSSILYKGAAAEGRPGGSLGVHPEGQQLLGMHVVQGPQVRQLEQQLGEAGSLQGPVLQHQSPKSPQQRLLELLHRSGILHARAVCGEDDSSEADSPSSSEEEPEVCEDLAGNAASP
Chain of THRB (gene 7068) (P10828 whole entry, looked up, the tested form may be a part): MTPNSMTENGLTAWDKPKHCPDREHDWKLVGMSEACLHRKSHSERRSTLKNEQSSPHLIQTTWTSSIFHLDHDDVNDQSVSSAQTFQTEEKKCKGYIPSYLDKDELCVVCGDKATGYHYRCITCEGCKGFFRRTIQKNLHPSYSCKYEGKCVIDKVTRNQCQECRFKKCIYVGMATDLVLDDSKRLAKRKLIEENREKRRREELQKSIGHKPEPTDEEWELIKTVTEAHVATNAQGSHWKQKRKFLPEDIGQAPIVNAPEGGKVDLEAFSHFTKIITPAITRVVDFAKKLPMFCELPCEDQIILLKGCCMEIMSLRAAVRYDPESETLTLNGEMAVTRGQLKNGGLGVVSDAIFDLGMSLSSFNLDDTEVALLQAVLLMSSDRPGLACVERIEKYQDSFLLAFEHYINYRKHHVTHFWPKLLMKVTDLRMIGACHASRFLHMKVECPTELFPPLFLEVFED
T1 sequence (P63059 whole entry, looked up): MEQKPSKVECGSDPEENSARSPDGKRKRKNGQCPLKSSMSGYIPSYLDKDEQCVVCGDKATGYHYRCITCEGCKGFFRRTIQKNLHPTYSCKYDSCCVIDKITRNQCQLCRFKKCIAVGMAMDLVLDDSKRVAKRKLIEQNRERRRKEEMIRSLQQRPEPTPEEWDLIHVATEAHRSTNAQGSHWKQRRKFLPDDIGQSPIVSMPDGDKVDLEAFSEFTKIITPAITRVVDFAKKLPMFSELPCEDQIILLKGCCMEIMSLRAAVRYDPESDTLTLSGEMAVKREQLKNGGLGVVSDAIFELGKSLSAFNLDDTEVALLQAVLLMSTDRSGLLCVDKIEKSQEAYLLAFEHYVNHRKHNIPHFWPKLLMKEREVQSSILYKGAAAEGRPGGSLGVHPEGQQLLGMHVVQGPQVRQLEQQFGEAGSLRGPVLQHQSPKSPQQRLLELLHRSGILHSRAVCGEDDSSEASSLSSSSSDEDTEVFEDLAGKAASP
T1 sequence (P18113 whole entry, looked up): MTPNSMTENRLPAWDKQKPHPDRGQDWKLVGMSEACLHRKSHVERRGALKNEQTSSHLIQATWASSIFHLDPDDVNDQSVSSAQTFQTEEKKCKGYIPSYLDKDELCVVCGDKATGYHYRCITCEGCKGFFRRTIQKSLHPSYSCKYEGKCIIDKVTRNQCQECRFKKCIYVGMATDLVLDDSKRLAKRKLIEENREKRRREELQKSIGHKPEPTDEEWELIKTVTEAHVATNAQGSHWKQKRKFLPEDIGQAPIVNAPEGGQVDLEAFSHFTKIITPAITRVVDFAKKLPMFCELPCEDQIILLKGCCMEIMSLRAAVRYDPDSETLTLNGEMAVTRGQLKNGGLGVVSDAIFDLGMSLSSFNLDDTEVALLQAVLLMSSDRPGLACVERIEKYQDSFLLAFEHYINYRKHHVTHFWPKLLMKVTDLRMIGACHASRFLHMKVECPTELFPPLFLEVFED
Chain of Nucleoli Translocation, AR (gene 367) (P10275 whole entry, looked up): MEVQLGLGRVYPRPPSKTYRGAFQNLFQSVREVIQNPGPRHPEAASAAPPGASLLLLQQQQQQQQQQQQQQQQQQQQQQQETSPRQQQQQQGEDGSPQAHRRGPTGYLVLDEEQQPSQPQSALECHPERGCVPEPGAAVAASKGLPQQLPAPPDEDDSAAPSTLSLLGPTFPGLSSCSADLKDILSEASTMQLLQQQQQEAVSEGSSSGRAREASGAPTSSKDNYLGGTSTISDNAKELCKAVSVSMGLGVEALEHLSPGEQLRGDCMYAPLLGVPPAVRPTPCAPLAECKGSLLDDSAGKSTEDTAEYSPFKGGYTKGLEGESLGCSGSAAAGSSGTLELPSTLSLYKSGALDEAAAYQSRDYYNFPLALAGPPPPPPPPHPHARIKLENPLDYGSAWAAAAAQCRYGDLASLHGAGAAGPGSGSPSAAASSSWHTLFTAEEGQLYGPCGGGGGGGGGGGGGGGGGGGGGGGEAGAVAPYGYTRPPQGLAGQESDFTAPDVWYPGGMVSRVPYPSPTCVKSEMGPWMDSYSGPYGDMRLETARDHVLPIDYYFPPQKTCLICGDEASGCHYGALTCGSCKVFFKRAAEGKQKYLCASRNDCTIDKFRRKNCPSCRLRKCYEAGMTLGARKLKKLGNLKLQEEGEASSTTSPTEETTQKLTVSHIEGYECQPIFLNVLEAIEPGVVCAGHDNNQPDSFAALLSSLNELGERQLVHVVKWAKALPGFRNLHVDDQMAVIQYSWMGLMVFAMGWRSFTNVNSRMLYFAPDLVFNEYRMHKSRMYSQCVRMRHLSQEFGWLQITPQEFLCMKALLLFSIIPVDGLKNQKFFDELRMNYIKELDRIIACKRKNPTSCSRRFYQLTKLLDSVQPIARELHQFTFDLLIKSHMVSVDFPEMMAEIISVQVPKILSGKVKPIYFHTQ
Chain of Retinoic acid receptor RXR-alpha (Homo sapiens) (P19793 whole entry, looked up): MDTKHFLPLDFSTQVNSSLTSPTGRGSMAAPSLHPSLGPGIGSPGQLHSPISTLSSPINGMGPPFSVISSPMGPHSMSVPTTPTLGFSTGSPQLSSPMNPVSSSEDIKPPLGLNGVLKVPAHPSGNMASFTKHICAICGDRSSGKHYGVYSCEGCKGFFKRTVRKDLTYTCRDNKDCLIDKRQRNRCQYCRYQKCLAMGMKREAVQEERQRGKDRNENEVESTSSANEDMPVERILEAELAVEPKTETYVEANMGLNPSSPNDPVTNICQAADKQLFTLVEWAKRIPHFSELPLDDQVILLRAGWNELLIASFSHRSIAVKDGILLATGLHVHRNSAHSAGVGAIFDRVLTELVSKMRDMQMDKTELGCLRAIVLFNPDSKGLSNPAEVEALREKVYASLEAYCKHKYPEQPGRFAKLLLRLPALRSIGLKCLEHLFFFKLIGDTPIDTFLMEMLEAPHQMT
Chain of Ratio of Nucleoli Translocation and Cytoplasm, AR (gene 367) (P10275 whole entry, looked up): as the sequence (P10275 whole entry, looked up) above

CC(C)(C)C(O)/C=C/c1ccc2c(c1)OCO2 (stereo not drawn)
inactive: PGR (gene 5241) [1] | PGR (gene 5241) [2] | [3] | [4] | PGR (gene 5241) [5] | PGR (gene 5241) [6] | [7] | [8]

CCCCC(C)=O
inactive: [9] | [10] | [11] | [12] | [13]

C[C@]12CCC(=O)C=C1CC[C@@H]1[C@@H]2[C@@H](O)C[C@@]2(C)[C@H]1CC[C@]2(O)C(=O)CO
active: PGR (gene 5241) [5] 1300 nM
inactive: PGR (gene 5241) [1] | PGR (gene 5241) [2] | [3]

COC(=O)[C@@H]1CC2=CC(=O)CC[C@]2(C)[C@@]23O[C@@H]2C[C@@]2(C)[C@@H](CC[C@@]24CCC(=O)O4)[C@H]13
inactive: PGR (gene 5241) [1] | [3] | [4] | PGR (gene 5241) [5] | PGR (gene 5241) [6] | [7] | [8]

C=C(NC(=O)C(=C)NC(=O)c1csc(C2=NC3c4csc(n4)C4NC(=O)c5csc(n5)C(C(C)(O)C(C)O)NC(=O)C5CSC(=N5)/C(=C/C)NC(=O)C(C(C)O)NC(=O)c5csc(n5)C3(CC2)NC(=O)C(C)NC(=O)C(=C)NC(=O)C(C)NC(=O)C(C(C)CC)NC2C=Cc3c(C(C)O)cc(nc3C2O)C(=O)OC4C)n1)C(N)=O (stereo not drawn)
active: [14] 2470 nM
inactive: THRA (gene 7067) [15] | THRB (gene 7068) [16] | [17] | [18]

Nc1ncn([C@H]2C[C@H](O)[C@@H](CO)O2)c(=O)n1
inactive: [14] | THRA (gene 7067) [15] | THRB (gene 7068) [19] | THRB (gene 7068) [16] | [17] | [18]

CC(=O)OCC(=O)[C@H]1CC[C@H]2[C@@H]3CCC4=CC(=O)CC[C@]4(C)[C@H]3CC[C@]12C
inactive: PGR (gene 5241) [2] | [3] | [4] | PGR (gene 5241) [6] | [7] | [8] | [20] | THRA (gene 7067) [21] | THRB (gene 7068) [22] | THRB (gene 7068) [23] | [24]
active: PGR (gene 5241) [1] 844 nM | PGR (gene 5241) [5] 29.7 nM
